ROMK primary – human ROMK K+ channel modulation, primary screen; P48048; Tet-inducible ROMK, thallium flux fluorescence; actives lie on both sides; B-score at 10 µM; 130,000 compounds, 2% hits;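 active = signal ratio slope over the read window, or its plate-corrected B-score, at least 3 SD from the plate mean, either direction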;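 also: B-score of the F/F0 ratio slope over 7 to 12 s after thallium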
Target sequence (P48048 whole entry, looked up): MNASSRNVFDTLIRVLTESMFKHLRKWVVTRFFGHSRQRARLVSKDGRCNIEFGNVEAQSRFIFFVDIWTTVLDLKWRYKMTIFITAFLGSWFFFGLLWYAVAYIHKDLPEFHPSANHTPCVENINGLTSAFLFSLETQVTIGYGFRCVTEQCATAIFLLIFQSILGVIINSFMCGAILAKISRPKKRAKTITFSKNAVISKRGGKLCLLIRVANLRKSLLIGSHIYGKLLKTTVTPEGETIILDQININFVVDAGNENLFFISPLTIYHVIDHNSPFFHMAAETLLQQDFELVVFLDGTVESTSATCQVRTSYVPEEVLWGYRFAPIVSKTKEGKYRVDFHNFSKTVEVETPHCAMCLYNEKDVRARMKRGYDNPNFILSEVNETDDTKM
HSV augment – HSV replication enhancement | 220,000 compounds, 0.005% hits | maximum fold increase | AID 1956 | HSV replication augmentation in cells, fold increase; in the data active = maximum fold increase above about 1.5; inconclusive = no clear call, values can overlap the other calls; tested in PC3 cells
Cl transport mod – modulators of human KCC2 chloride dependent transport | Q9H2X9 | KCC2 cells, thallium flux FluoZin-2 fluorescence | B-score of Tl+ flux slope (higher = more flux/activation; lower = inhibition) at 10 µM | 190,000 compounds, 2.2% hits | AID 1456;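 active = thallium flux slope and its plate-corrected score both differing from the plate sample mean at a set confidence after two filtering rounds, in either direction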;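 also: slope of fluorescence scaled to starting intensity during 10 to 20 s after thallium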
Measles CPE – protection of cells from measles virus | Measles virus-infected cells, CPE protection, absorbance | protection (pct of control), % at 4 µM | 140,000 compounds, 1.5% hits; in the data active = protection mostly above about 24%, no sharp cut-off; inactive = mostly below about 26%
Arbovirus inh – arbovirus infection inhibition; arbovirus infection cell-based antiviral screen; inhibition, % at 10 µM; 200,000 compounds, 0.37% hits; in the data active = inhibition above about 30%
KCC2 sec1 – confirmation of human KCC2 transport modulators | HEK293-KCC2, thallium flux, FluoZin2 fluorescence; stronger effect = higher value | 3,700 compounds, 15% hits | AID 1713 | normalised thallium flux (F/F0 slope) at 10 µM | shares compounds with Cl transport mod;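 active = thallium flux slope above the same plate's solvent-only control mean plus 3 SD; inconclusive = the two replicate wells disagree; inactive = no significant difference from solvent-only control wells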
KCC2 bumet counter – thallium flux despite bumetanide block in KCC2 cells, secondary assay 3; shares compounds with Cl transport mod; HEK293-KCC2 + bumetanide/ouabain, thallium flux FluoZin2; stronger effect = higher value; normalized thallium flux at 10 µM; 3,700 compounds, 49% hits;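 active = thallium entry rate above the same plate's blocked-transporter control wells by more than 3 SD; inconclusive = the two repeat wells disagree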;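 also: raw slope of fluorescence over initial fluorescence between 10 and 20 s after thallium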
KCC2 secondary2 – KCC2 (human) modulation, second secondary assay | shares compounds with Cl transport mod | HEK293-KCC2, thallium flux FluoZin2 fluorescence; actives lie on both sides; F/F0 rise rate, 10–20 s post-thallium | normalized thallium flux at 10 µM | 3,700 compounds, 23% hits | AID 1715;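 active = thallium flux slope more than 3 SD above or below the plate's solvent-only control mean, mostly below; inconclusive = the two repeat wells disagreed; inactive = no significant shift from solvent-only controls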;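 also: raw slope with 0.1% DMSO as baseline and bumetanide as block control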
HEK293 Tl flux – counter-screen for KCC2 modulators: effect in parental HEK293 cells; shares compounds with Cl transport mod; thallium flux FluoZin2, ouabain; baseline-ratio fluorescence slope, 10–20 s after thallium; thallium flux rate (normalised fluorescence) at 10 µM; 3,700 compounds, 46% hits;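 active = thallium flux rate significantly above the same plate's solvent-only control wells, beyond their mean plus 3 SD; inconclusive = the two replicate wells gave conflicting results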
KCC2 ouabain – KCC2 (human) modulation, ouabain retest; shares compounds with Cl transport mod; HEK293-KCC2, thallium flux FluoZin2 fluorescence; bidirectional: low = inhibitor, high = activator; raw Tl+ flux slope (below DMSO = inhibition, above = activation) at 10 µM; 3,700 compounds, 48% hits; AID 1717;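 active = thallium flux slope beyond 3 SD from same-plate DMSO control mean in most replicates, usually higher, sometimes lower; inconclusive = repeat tests gave conflicting results; inactive = no significant difference from controls in most replicates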;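 also: slope of initial-normalized fluorescence between seconds 10 and 20 after thallium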
HEK counter2 – counter-screen for KCC2 modulators: effect in parental HEK293 cells; shares compounds with Cl transport mod; thallium flux FluoZin-2 fluorescence slope; thallium flux slope at 10 µM; 3,700 compounds, 33% hits; AID 1718;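 active = thallium flux slope above the same plate's solvent-control mean plus 3 SD in both duplicate wells; inconclusive = duplicate wells that disagreed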;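 also: run without ouabain in cells lacking the KCC2 cotransporter; slope of fluorescence scaled to its starting value between 10 and 20 s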
Active calls of the source: *; i = inactive; ? = inconclusive; nt = not tested or not shown. This is a sample that favours compounds with a hit; in the whole collection about 4% have one here.

SMILES	ROMK primary	HSV augment	Cl transport mod	Measles CPE	Arbovirus inh	KCC2 sec1	KCC2 bumet counter	KCC2 secondary2	HEK293 Tl flux	KCC2 ouabain	HEK counter2
O=S(=O)(/N=C(\Nc1ccc(F)cc1)C(F)(F)F)c1ccccc1	-0.795	i	nt	4.9	0.0	nt	nt	nt	nt	nt	nt
Cc1ccc(-c2csc3ncnc(SCc4ccc(C(=O)O)cc4)c23)cc1	1.69	i	140*	nt	-11.8	0.00825	0.119*	0.0948*	0.0935*	0.107*	0.0905*
O=C(NCCOc1ccc(F)cc1)c1ccccc1SCc1ccccc1	nt	i	-5.45*	3.6	-35.8	0.00513	?	0.0188*	0.00588*	0.0116*	0.00893
O=[N+]([O-])c1ccc(O)c(C2=NNC(c3ccccc3F)C2)c1 (centres undefined)	nt	i	27.7*	nt	nt	0.0094	0.0341*	0.0313	0.0255*	0.0323*	?
CSc1nc2[nH]c3c(c2c2ncnn12)CCCC3	0.0356	i	-0.0136	13.5	9.5	0.00879	0.00608	0.0315	0.00752	0.0192	0.0108
Cc1ccc(NC(=S)N2CCC(N(C)CC3CCCO3)CC2)cc1 (centres undefined)	0.0502	i	1.82	nt	2.8	nt	nt	nt	nt	nt	nt
Cc1cc(CC(C)C)n(-c2nc3ccccc3c(=O)n2OCc2ccccc2)n1	nt	i	5.14*	2.3	-33.8	0.00858	0.0232*	0.0303	0.0108*	0.0522*	0.0121*
COCCNC(=S)N(C)C1(c2ccccc2Cl)CCCCC1=O (centres undefined)	-0.338	i	1.34	nt	0.9	nt	nt	nt	nt	nt	nt
CCOc1c(OC(C)=O)ccc(/C=C/c2ccc3cccc(OC)c3n2)c1[N+](=O)[O-]	1.51	i	0.396	18.6	18.6	nt	nt	nt	nt	nt	nt
Cc1nn(-c2ccccc2)c(C)c1/C=N/n1c(-c2ccccc2Br)n[nH]c1=S	nt	i	10.2*	nt	nt	0.00639	0.0416*	0.0312	0.0114*	?	?
N#Cc1cccn1-c1nccc(-c2cccs2)n1	-0.776	i	-0.804	nt	-16.1	nt	nt	nt	nt	nt	nt
CCCc1cc(=O)[nH]c(SCC(=O)c2ccc3c(c2)NC(=O)CO3)n1	nt	i	11.3*	nt	nt	0.0163	0.00413	0.029	0.00741	0.0166	0.00951
Cc1cc(=O)n2ccccc2c1C#N	-0.675	i	nt	3.9	1.1	nt	nt	nt	nt	nt	nt
C=CCN(c1cccc(C(F)(F)F)c1)S(=O)(=O)c1cccc(C(=O)OCC(=O)NCCC)c1	nt	i	-4.22*	3.2	13.5	?	0.00401	0.0244*	0.00585*	0.0142*	?
Cc1ccc(S(=O)(=O)N2CCC(C(=O)NCc3ccccc3Cl)CC2)cc1	-1.44	i	-2.91*	3.3	1.4	0.00519	0.00448	0.0277	0.00713	0.0153*	0.0111
COc1ccc(C(=O)NC2CCCCC2)cc1S(=O)(=O)N1CCCC1	-1.17	i	7.52*	4.9	10.4	0.0098	?	0.0363	0.0074	0.0227	0.0108
Cc1ccc(-c2c[nH]c(=S)n2-c2ccccc2)cc1	0.627	i	7.28*	nt	-3.1	0.012	0.0226*	0.0372	?	?	?
COc1cccc(-n2c(CN3CCN(c4ccccc4)CC3)nc3ccc([N+](=O)[O-])cc3c2=O)c1	0.736	i	0.29	7.5	6.5	nt	nt	nt	nt	nt	nt
Cn1c(CNC(=O)c2ccccc2)nnc1SCC(=O)Nc1nccs1	-0.919	i	0.411	nt	0.6	nt	nt	nt	nt	nt	nt
Cc1ccc(NC2=C(N3CCOCC3)C(=O)c3ccccc3C2=O)cc1	nt	i	nt	12.6	-0.1	0.00551	0.005	0.0259*	0.00805	?	0.0111
Cn1nnnc1SCC1=C(C(=O)O)N2C(=O)C(NC(=O)C3CC3c3ccccc3)C2SC1 (centres undefined)	-1.06	i	-5.42*	nt	2.2	0.00782	0.00504	0.0292	?	0.0186	0.0106
COc1ccc(C(=O)Nc2cc(OC)c(Cl)cc2OC)cc1	-0.316	i	-4.51*	nt	-4.0	0.00978	0.00856*	0.0333	0.0152*	0.0206	0.0112
COc1ccccc1CNC(=O)CSc1ccc(-c2cccc([N+](=O)[O-])c2)nn1	-0.112	i	-2.1	nt	-3.3	nt	nt	nt	nt	nt	nt
CCC(CC)c1nn2c(N)c(/C=C3\C=Nc4ccccc43)c(=O)nc2s1	nt	i	0.964	nt	nt	nt	nt	nt	nt	nt	nt
CC(C)Oc1ccccc1OCCCOc1cccc2cccnc12	-0.102	i	-3.75*	nt	-1.9	0.00713	0.00487	?	0.00637	0.0168*	0.0103
SMILES	ROMK primary	HSV augment	Cl transport mod	Measles CPE	Arbovirus inh	KCC2 sec1	KCC2 bumet counter	KCC2 secondary2	HEK293 Tl flux	KCC2 ouabain	HEK counter2
CCOC(=O)c1c(C)[nH]c(C(=O)COC(=O)C2(C)CC2(Cl)Cl)c1C (centres undefined)	-0.196	i	nt	12.2	5.7	0.00715	0.00421	0.0285	0.0073	0.0174	0.0101
CCOC(=O)c1sc(NC(=S)NC(=O)c2ccccc2)nc1C	1.56	i	54.4*	nt	-18.0	0.00554	0.0892*	0.0709*	0.0629*	0.0807*	0.0553*
CCCSc1nc2c(cnn2-c2ccc(C)c(C)c2)c(=O)[nH]1	nt	i	-0.0308	8.9	-0.1	nt	nt	nt	nt	nt	nt
CN(C)C=Nc1ccccc1C1C=NNC1=O (centres undefined)	0.0771	i	1.29	nt	nt	nt	nt	nt	nt	nt	nt
CCN(CC)S(=O)(=O)c1ccc(C)c(NC(=S)NC2CCCCC2)c1	nt	i	0.0454	nt	nt	nt	nt	nt	nt	nt	nt
CCc1ccc(-c2nc(CS(=O)CC(=O)NCc3cccnc3)c(C)o2)cc1 (centres undefined)	nt	i	4.37*	4.6	0.9	0.00515	0.00478	?	0.00757	?	0.0107
COc1ccc([N+](=O)[O-])cc1C1NN=C(c2ccccc2O)S1 (centres undefined)	nt	i	-0.135	10.3	-1.5	nt	nt	nt	nt	nt	nt
O=C(O)c1ccc(CSc2nc3ccc(NC(=O)c4ccccc4C(=O)O)cc3s2)cc1	-0.0156	i	0.626	nt	0.6	nt	nt	nt	nt	nt	nt
Cc1cc(Cl)ccc1NC(=O)C1CCN(S(C)(=O)=O)CC1	0.581	i	-0.517	nt	-2.2	nt	nt	nt	nt	nt	nt
COC(=O)c1ccc(NC(=S)NCCCn2ccnc2)cc1	-1.47	i	nt	nt	-0.1	nt	nt	nt	nt	nt	nt
CC(=O)Nc1ccc(NC(=O)C2CCCN2C(=O)Nc2ccc(F)c([N+](=O)[O-])c2)cc1 (centres undefined)	0.774	i	-0.767	nt	4.1	nt	nt	nt	nt	nt	nt
Cc1ccc(C(=O)NC(=S)N2CC(C)OC(C)C2)cc1[N+](=O)[O-] (centres undefined)	nt	nt	nt	5.9	1.2	0.0183*	0.0371*	0.0305	0.0212*	0.035*	0.0126*
Cc1cccc(OCCSc2nc(N)cc(N)n2)c1	nt	i	-0.224	nt	nt	nt	nt	nt	nt	nt	nt
CS(=O)(=O)N(CC(=O)Nc1cccc([N+](=O)[O-])c1)c1cccc(F)c1	-0.238	i	0.367	nt	-2.5	nt	nt	nt	nt	nt	nt
Cc1ccc(/C=C/C(=O)NC(=S)N2CCN(C)CC2)cc1	nt	i	1.75	11.1	-7.4	nt	nt	nt	nt	nt	nt

Screening results (PubChem)
